Here are results for 58 compounds from the supplement of paper PMC13380429.

Assay [1] concerns Vero E6 infected with SARS-CoV-2. In words: morphology score (similarity to uninfected cells); higher = more like uninfected cells. Conditions: 24 h.
Assay [2] has the same test system. Briefly: SARS-CoV-2 infection rate relative to infected DMSO; higher = more infection, active = 60 or less. As to conditions: 24 h.

`COc1cc2/c(=N/c3ccc(Br)cc3F)nc[nH]c2cc1OCC1CCN(C)CC1` [vandetanib] (10 µM) returned a morphology score in assay [1] of 0.0459. In assay [2], the SARS-CoV-2 infection rate is 102% (inactive).
On the same counts, the results for `COC(=O)c1cnn(-c2ccc(F)cc2F)c1/C=N/NC(=S)NC(C)(C)C` (10 µM) are 0.433 and 74% (inactive).
The corresponding values for `CC(C)(C)C(=O)/C(=N/c1ccc(Cl)cc1)NNc1ccc(Cl)cc1` (10 µM) are -0.145 and 114% (inactive).
On the same counts, the results for `CN[C@H](CNC(=O)N1CCC[C@@H]([C@@H](OCCNC(=O)OC)c2cccc(Cl)c2)C1)C[C@H]1CCCOC1` (10 µM) are -0.0283 and 105% (inactive).
`C1Cc2[nH]nc(-c3nn[nH]n3)c2C1` (10 µM) showed a morphology score in assay [1] of -0.0417. For the same compound, the SARS-CoV-2 infection rate in assay [2] was 109% (inactive).
`COc1cc(N)c(Cl)cc1C(=O)N[C@@H]1CCN(CCCOc2ccc(F)cc2)C[C@@H]1OC` (racemic) [cisapride] (10 µM) showed a morphology score in assay [1] of -0.0266. Also, the SARS-CoV-2 infection rate in assay [2] was 112% (inactive).
The corresponding values for `CC1CC(OC(=O)C(O)c2ccccc2)CC(C)(C)N1C` (stereo unspecified) [eucatropine] (10 µM) are -0.104 and 115% (inactive).
On the same counts, the results for `Oc1ccc(OCc2ccccc2)cc1` [monobenzone] (10 µM) are -0.207 and 119% (inactive).
Regarding `CC(C)(Oc1ccc(Cl)cc1)C(=O)O` [clofibric-acid] (10 µM), the morphology score in assay [1] was -0.0106. Besides, the SARS-CoV-2 infection rate in assay [2] was 98.5% (inactive).
The corresponding values for `CC[C@@H](CO)NC(=O)[C@@H]1C=C2c3cccc4c3c(cn4C)C[C@H]2N(C)C1` [methysergide] (10 µM) are 0.0741 and 110% (inactive).
On the same counts, the results for `CC(=O)[C@H]1CC[C@H]2[C@@H]3CC[C@H]4C[C@](C)(O)CC[C@]4(C)[C@H]3CC[C@]12C` [ganaxolone] (10 µM) are -0.0442 and 104% (inactive).
The corresponding values for `CN(C)CCOC(C)(c1ccccc1)c1ccccn1` (stereo unspecified) [doxylamine] (10 µM) are 0.112 and 96% (inactive).
The compound `O=C1C=C2C=C[C@@H]3C[C@@]2(O1)[C@H]1CCCCN31` [securinine] (10 µM) registered a morphology score in assay [1] of 0.327. Also, the SARS-CoV-2 infection rate in assay [2] was 85.5% (inactive).
On the same counts, the results for `CC(C)=CCc1c(O)cc(O)c2c(=O)c(O)c(-c3ccc(C(F)(F)F)cc3)oc12` (0.833333 µM) are 0.14 and 104% (inactive).
As for `CCCOc1ccc(C(=O)OCCN(CC)CC)cc1N` [proxymetacaine] (10 µM), the morphology score in assay [1] was -0.0115. Moreover, the SARS-CoV-2 infection rate in assay [2] was 108% (inactive).
On the same counts, the results for `O=C(CCCN1CC=C(n2c(=O)[nH]c3ccccc32)CC1)c1ccc(F)cc1` [droperidol] (10 µM) are 0.0599 and 112% (inactive).
The corresponding values for `CCCN(C/C=C/I)C1CCc2cccc(O)c2C1` (stereo unspecified) [8-hydroxy-PIPAT] (10 µM) are -0.0478 and 106% (inactive).
The corresponding values for `CCCCOc1cc(C(=O)NCCN(CC)CC)c2ccccc2n1` [cinchocaine] (10 µM) are 0.435 and 88% (inactive).
Consider `CC(C)(C)NC(=O)N[C@H](C(=O)N1C[C@H]2[C@@H]([C@H]1C(=O)NC(CC1CCC1)C(=O)C(N)=O)C2(C)C)C(C)(C)C` (stereo partly specified) [boceprevir] (10 µM), for which the morphology score in assay [1] worked out at 0.133. Besides, in assay [2], the SARS-CoV-2 infection rate is 113% (inactive).
On the same counts, the results for `Cc1cc2nc3c(=O)[nH]c(=O)nc-3n(C)c2cc1C=O` (10 µM) are 0.102 and 100% (inactive).
As to `CC[C@]1(O)C[C@H]2CN(CCc3c([nH]c4ccccc34)[C@@](C(=O)OC)(c3cc4c(cc3OC)N(C=O)[C@H]3[C@@](O)(C(=O)OC)[C@H](OC(C)=O)[C@]5(CC)C=CCN6CC[C@]43[C@@H]65)C2)C1` [Vincristine (sulfate)] (10 µM), the morphology score in assay [1] is -0.036. Also, in assay [2], the SARS-CoV-2 infection rate is 101% (inactive).
The corresponding values for `Cn1cc(-c2ccc3nnc(Sc4ccc5ncccc5c4)n3n2)cn1` (10 µM) are 0.144 and 87% (inactive).
Take `C[n+]1cccc(C(=O)[O-])c1` [trigonelline] (0.833333 µM): the morphology score in assay [1] was determined as 0.0676. The SARS-CoV-2 infection rate in assay [2] is 108% (inactive).
On the same counts, the results for `NS(=O)(=O)c1cc(C(=O)O)cc(N2CCCC2)c1Oc1ccccc1` [piretanide] (10 µM) are 0.0293 and 110% (inactive).
The corresponding values for `N=C(N)Nc1ccc(Cl)cc1` [4-chlorophenylguanidine] (10 µM) are -0.231 and 114% (inactive).
On the same counts, the results for `O=C1CC2(CCCC2)CC(=O)N1CCNC[C@H]1COc2ccccc2O1` (10 µM) are -0.0647 and 113% (inactive).
Take `C[C@@H]1COCCN1c1cc(=O)n2c(n1)N(Cc1cncc(Cl)c1)[C@H](C(F)(F)F)CC2` (0.833333 µM): the morphology score in assay [1] came to 0.55. In assay [2], the SARS-CoV-2 infection rate is 70% (inactive).
On the same counts, the results for `Cc1ccc(Cl)c(OC[C@H](O)CNC(C)C)c1` [1-(2-chloro-5-methylphenoxy)-3-(isopropylamino)-2-propanol] (10 µM) are 0.0769 and 95.5% (inactive).
The corresponding values for `O=C1c2c(O)cc(O)cc2O[C@H](c2cc(O)c(O)c(O)c2)[C@H]1O` [dihydromyricetin] (10 µM) are -0.0984 and 108% (inactive).
On the same counts, the results for `CC(C)N(CCCNC(=O)Nc1ccc(C(C)(C)C)cc1)C[C@H]1O[C@@H](n2ccc3c(N)ncnc32)[C@H](O)[C@@H]1O` (10 µM) are -0.157 and 108% (inactive).
`CN1C(=O)/C(=C2/C(=O)Nc3ccccc32)c2ccccc21` [meisoindigo] (0.833333 µM): in assay [1], the morphology score turned out to be 0.0882. Moreover, the SARS-CoV-2 infection rate in assay [2] is 96.5% (inactive).
Take `C[C@@H](N)[C@H]1CC[C@H](C(=O)Nc2ccncc2)CC1` (10 µM): the morphology score in assay [1] is 0.243. Besides, the SARS-CoV-2 infection rate in assay [2] was 106% (inactive).
Compound `Cc1nc2cnc3ccc(C#Cc4cccnc4)cc3c2n1-c1ccc(C(C)(C)C#N)cc1` (10 µM) came in with a morphology score in assay [1] of 0.114. Further, the SARS-CoV-2 infection rate in assay [2] is 109% (inactive).
In assay [1], `COc1cc2nccc(Oc3ccc(NC(=O)C4(C(=O)Nc5ccc(F)cc5)CC4)cc3)c2cc1OC` [cabozantinib] (0.833333 µM) yielded a morphology score of 0.329. In assay [2], the SARS-CoV-2 infection rate was 97.5% (inactive).
In the case of `CN1CCC(c2c[nH]c3ccc(O)cc23)CC1` (10 µM), the morphology score in assay [1] is 0.214. Further, the SARS-CoV-2 infection rate in assay [2] was 101% (inactive).
On the same counts, the results for `O=c1[nH]c2ccccc2n1C1CCN(CCCC(c2ccc(F)cc2)c2ccc(F)cc2)CC1` [pimozide] (10 µM) are 0.48 and 66.5% (inactive).
On the same counts, the results for `OCCC#Cc1nc(-c2ccc(F)cc2)c(-c2ccncc2)n1CCCc1ccccc1` (10 µM) are 0.0292 and 101% (inactive).
In assay [1], `O=c1[nH]c(=O)n([C@H]2C[C@H](O)[C@@H](CO)O2)cc1C(F)(F)F` [trifluridine] (0.833333 µM) gave a morphology score of 0.175. Further, the SARS-CoV-2 infection rate in assay [2] was 101% (inactive).
Regarding `CC(C)(C)OC(=O)c1ncn2c1[C@@H]1CCCN1C(=O)c1c(Br)cccc1-2` [bretazenil] (10 µM), the morphology score in assay [1] is 0.108. In addition, the SARS-CoV-2 infection rate in assay [2] was 101% (inactive).
On the same counts, the results for `NC(N)=Nc1nc(CSCC/C(N)=N/S(N)(=O)=O)cs1` [famotidine] (10 µM) are -0.0119 and 106% (inactive).
On the same counts, the results for `CO[C@@]1(NC(=O)Cc2cccs2)C(=O)N2C(C(=O)O)=C(COC(N)=O)CS[C@@H]21` [cefoxitin] (10 µM) are 0.228 and 100% (inactive).
The corresponding values for `OC[C@H]1O[C@@H](Oc2cc(O)cc(/C=C/c3ccc(O)cc3)c2)[C@H](O)[C@@H](O)[C@@H]1O` [polydatin] (10 µM) are 0.0104 and 104% (inactive).
As to `O=C(O)CCC(=O)OC[C@@H](NC(=O)C(Cl)Cl)[C@H](O)c1ccc([N+](=O)[O-])cc1` [chloramphenicol-sodium-succinate] (10 µM), in assay [1], the morphology score turned out to be 0.049. Also, the SARS-CoV-2 infection rate in assay [2] is 108% (inactive).
Take `Cn1cc(-c2ccc3c(c2)CCN3C(=O)Cc2cccc(C(F)(F)F)c2)c2c(N)ncnc21` (0.833333 µM): the morphology score in assay [1] turned out to be 0.029. Moreover, in assay [2], the SARS-CoV-2 infection rate is 92% (inactive).
On the same counts, the results for `COc1ccc(Cl)cc1C(=O)NCCc1ccc(C(=O)O)cc1` [meglitinide] (10 µM) are 0.13 and 102% (inactive).
Take `O=C(O)Cc1ccc2c(c1)C(=O)c1ccccc1CO2` [isoxepac] (10 µM): the morphology score in assay [1] turned out to be 0.152. Moreover, the SARS-CoV-2 infection rate in assay [2] is 103% (inactive).
Consider `CC(=O)N[C@@H](Cc1c[nH]c2ccccc12)C(=O)OCc1cc(C(F)(F)F)cc(C(F)(F)F)c1` (10 µM), for which, in assay [1], the morphology score worked out at 0.31. Besides, the SARS-CoV-2 infection rate in assay [2] was 93% (inactive).
The corresponding values for `C[C@]12C[C@H](O)[C@H]3[C@@H](CCC4=CC(=O)CC[C@@]43C)[C@@H]1CC[C@@H]2C(=O)CO` [corticosterone] (10 µM) are 0.0999 and 110% (inactive).
On the same counts, the results for `c1cc(-c2sc(-c3ccncc3)c(-c3ccncc3)c2-c2ccncc2)ccn1` (10 µM) are 0.0438 and 93% (inactive).
On the same counts, the results for `NCC(CC(=O)O)c1ccc(Cl)cc1` (stereo unspecified) [baclofen] (10 µM) are 0.138 and 109% (inactive).
Regarding `COc1cc(C)nc(-n2nc(C)cc2OC)n1` [epirizole] (10 µM), the morphology score in assay [1] was found to be 0.0529. The SARS-CoV-2 infection rate in assay [2] was 111% (inactive).
The corresponding values for `C[C@H](CS)C(=O)N1CCC[C@H]1C(=O)O` [captopril] (10 µM) are 0.0071 and 104% (inactive).
On the same counts, the results for `CNCCc1ccc(O)c(O)c1` [deoxyepinephrine] (10 µM) are 0.0423 and 106% (inactive).
The corresponding values for `C=C1/C(=C\C=C2/CCC[C@]3(C)[C@@H]([C@H](C)CCCC(C)C)CC[C@@H]23)C[C@@H](O)C[C@@H]1O` [alfacalcidol] (10 µM) are 0.0852 and 98% (inactive).
For the compound `CCCN1CC(NS(=O)(=O)N(CC)CC)CC2Cc3c(O)cccc3CC21` (stereo unspecified) [quinagolide] (10 µM), the morphology score in assay [1] was -0.243. For the same compound, in assay [2], the SARS-CoV-2 infection rate is 112% (inactive).
The corresponding values for `Oc1cc(CNC(=S)/C=C/c2cc(O)c(O)c(Br)c2)cc(O)c1O` (0.833333 µM) are 0.194 and 104% (inactive).
On the same counts, the results for `CN1CCCCC1CCN1c2ccccc2Sc2ccc([S+](C)[O-])cc21` (stereo unspecified) [mesoridazine] (10 µM) are 0.323 and 91% (inactive).
On the same counts, the results for `Nc1cccc2c(=O)[nH][nH]c(=O)c12` [monosodium-alpha-luminol] (10 µM) are 0.000532 and 104% (inactive).
